{
  "source": "PubChem BioAssay (NCI)",
  "note": "Compounds without any hit were thinned out: in the full panel of roughly 83,000, 20% have a hit.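 Compound tested at a single concentration for 48 hours in 96-well plates; a percent growth value below 10 was scored as active.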 Unmarked numbers belong to inactive results. Active and inactive are the calls of the source.",
  "data": [
    {"test_system": "SR leukemia", "assay": "NCI-60 one-dose screen, 48 h (100 = growth as untreated, 0 = no growth, -100 = all killed)", "conditions": "10 µM unless noted", "procedure": "Growth inhibition of the SR human tumor cell line is measured as a screen for anti-cancer activity. Cells are grown in 96 well plates and exposed to the test compound for 48 hours. Compounds are tested at a single concentration, which is 10^-5 M for most compounds. The reported endpoint is percent growth (GI% or GIPRCNT), where numbers from 0 - 100% represent growth inhibition, and numbers from -100% - 0 represent cell death. For example, a value of 40 represents 60% growth inhibition. A value of 0 means no net growth occurred over the course of the experiment. A value of -40 indicates 40% of cells at the beginning of the experiment died by the end of the experiment. A value of -100 means all cells are dead at the end of the experiment.\nNCI-60 Human Tumor Cell Lines Screen was performed using the standard one-dose NCI protocol, which is described in more detail at https://dtp.cancer.gov/discovery_development/nci-60/default.htm.\nCompounds with GIPRCNT values below 10 were considered active. Activity score was based on GIPRCNT using the following formula: […]\nScore is 0 for GIPRCNT values of 100 or above, 50 for GIPRCNT values of 0, and 100 for GIPRCNT values of -100.", "values": [
      {"smiles": "CCCCCN1C=C/C(=C\\C(=O)N2CCCc3ccccc32)c2ccccc21", "growth": "61.6%"},
      {"smiles": "COc1cccc2c1c1nc3cc(C)c(C)cc3nc1n2CCN(C)C", "growth": "3.48% (active)"},
      {"smiles": "O=C(Nc1ncc(Cc2cc(Cl)ccc2Cl)s1)c1cccs1", "growth": "22.9%"},
      {"smiles": "CCN1C(=O)/C(=C/C(=O)OC)S/C1=N\\NC(=O)c1cc2ccc1/C=C\\c1ccc(cc1)/C=C\\2", "growth": "-13.4% (active)"},
      {"smiles": "CC(=O)c1cc2c(N)c(C(=O)Nc3cccc4ccncc34)sc2nc1C", "growth": "49.8%"},
      {"smiles": "Cc1nnc2c(Cc3ccccc3)nc3ccccc3n12", "growth": "94.6%"},
      {"smiles": "OC(c1ccc(F)c(C(F)(F)F)c1)c1cnccc1NC1CCCCC1", "note": "(stereo not given)", "growth": "16.6%"},
      {"smiles": "CC(=O)Nc1ccc(-n2cnc3cc(-c4ccc(OCCN5CCCCC5)cc4)ccc32)cc1", "growth": "-9.89% (active)"},
      {"smiles": "Cc1cc2c(C(=O)NCC#N)cccc2n1-c1nc2c(c(NCc3ccccc3)n1)CCCC2", "growth": "4.15% (active)"},
      {"smiles": "COc1cc(C=O)ccc1OC1OC(COC(C)=O)C(OC(C)=O)C(OC(C)=O)C1OC(C)=O", "note": "(stereo not given)", "growth": "60.7%"},
      {"smiles": "O=[N+]([O-])CC(c1ccccc1)c1c[nH]c2ccccc12", "note": "(stereo not given)", "growth": "20.2%"},
      {"smiles": "COc1cc2oc(-c3cccc(C(=O)Nc4ccc(Cl)cc4)c3)cc(=O)c2c(O)c1OC", "growth": "65.1%"},
      {"smiles": "Cc1cc(C(=O)/C=C/c2ccc[nH]2)ccc1-n1ccc(C(F)(F)F)n1", "growth": "28.4%"},
      {"smiles": "COc1cc(/C=C2\\COc3ccc(-c4ccccc4)cc3C2=O)cc(OC)c1", "growth": "58.5%"},
      {"smiles": "COc1cc2c(c(O)c1Cl)C(=O)c1c(O)cc(C[C@H](C)O)cc1[C@H]2[C@H]1c2cc(C[C@H](C)O)cc(O)c2C(=O)c2c1cc(OC)c(Cl)c2O", "growth": "12.3%"},
      {"smiles": "CC(C)(C)c1cc(C=O)cc(C(C)(C)C)c1O", "growth": "101%"},
      {"smiles": "C=C1C(=O)O[C@H]2[C@H]1CC/C(CNC(=O)C(C)c1ccc(CC(C)C)cc1)=C\\CC[C@@]1(C)O[C@@H]21", "note": "(stereo not given in full)", "growth": "8.13% (active)"},
      {"smiles": "N#C/C(=C\\c1ccc([N+](=O)[O-])s1)c1nc2cc(Cl)ccc2s1", "growth": "-0.613% (active)"},
      {"smiles": "Cc1ccc(/C=C(/C#N)n2nnc3cccc(F)c32)cc1", "growth": "9.82% (active)"},
      {"smiles": "Cc1c(C(=O)NCCC(=O)NO)sc2ncnc(Nc3ccc(F)c(Cl)c3)c12", "growth": "111%"},
      {"smiles": "O=C(Nc1ccc(F)cc1)Nc1ccc(NC(=O)c2cc(Cl)nc3ccccc23)cc1", "growth": "74.1%"},
      {"smiles": "Cc1cccc(C)c1N=c1oc2ccc(Cl)cc2nc1-c1ccccc1O", "growth": "51.9%"},
      {"smiles": "COc1cc(-c2csc(NC(=O)c3cc(F)cc(C(F)(F)F)c3)n2)cc(OC)c1OC", "growth": "16.1%"},
      {"smiles": "c1ccc(-c2c(-c3ccccc3)[n+](Cc3ccc4ccccc4c3)c(-c3cccc4ccccc34)n2Cc2ccc3ccccc3c2)cc1", "growth": "-36.5% (active)"},
      {"smiles": "CCCCNC(=O)Oc1ccc(/C(=C(\\C)c2ccccc2)c2ccc(OCCN3CCCCC3)cc2)cc1", "growth": "0.363% (active)"},
      {"smiles": "COc1ccc(C(=O)c2nc3ccccc3n2CC(=O)c2ccc(F)cc2)cc1", "growth": "41.8%"},
      {"smiles": "CCOC(=O)C1=C(CCl)NC(=O)NC1c1ccc2c(c1)OCO2", "note": "(stereo not given)", "growth": "28%"},
      {"smiles": "N#CC1=C(N)Oc2c(cnn2-c2ccc([N+](=O)[O-])cc2[N+](=O)[O-])C1c1ccccc1", "note": "(stereo not given)", "growth": "98.2%"},
      {"smiles": "NC(=O)CSSCC(N)=O", "growth": "85.2%"},
      {"smiles": "CCOc1cccc(-c2nc(N)nc(Nc3ccccc3SSc3ccccc3Nc3nc(N)nc(-c4cccc(OCC)c4)n3)n2)c1", "growth": "7.62% (active)"},
      {"smiles": "O=S(=O)(NCCNc1nccc(-c2c(-c3cccc(O)c3)nc3occn23)n1)c1ccc(Cl)cc1", "growth": "106%"},
      {"smiles": "CC(=O)O[C@H]1Cc2c([nH]c3ccccc23)[C@@H](c2ccc(Cl)cc2)N1C(=O)CCNC(C)(C)C", "growth": "3.79% (active)"},
      {"smiles": "COc1cc(/C=N/NC(=O)c2cnn3c2NC(c2ccccc2)C3)ccc1OCc1ccccc1", "note": "(stereo not given)", "growth": "0.0936% (active)"},
      {"smiles": "C=C1C(=O)O[C@H]2[C@H]1CC/C(COC(=O)NCc1c[nH]c3ccc(F)cc13)=C\\CC[C@@]1(C)O[C@@H]21", "growth": "13%"},
      {"smiles": "C[C@@H](Nc1ncnc2ccc(-c3cnc(N)nc3)cc12)c1ccc(F)cc1", "growth": "85.3%"},
      {"smiles": "COC(=O)CNC(=O)[C@]12CCC(C)(C)C[C@H]1C1=CC[C@@H]3[C@@]4(C)Cc5c([nH]c6ccccc56)C(C)(C)[C@@H]4CC[C@@]3(C)[C@]1(C)CC2", "growth": "83.3%"},
      {"smiles": "CC1=C(C(=O)/C=C/c2c[nH]c3ccccc23)C(c2ccccc2)NC(=S)N1", "note": "(stereo not given)", "growth": "88.8%"},
      {"smiles": "O=C(/C=C/c1ccc[nH]1)c1ccc(-n2ccc(C(F)(F)F)n2)c(F)c1", "growth": "80.3%"},
      {"smiles": "Cc1ccc(C(=O)/C(=C\\c2ccc([N+](=O)[O-])cc2)S(=O)Cc2ccc(Cl)cc2)cc1", "note": "(stereo not given)", "growth": "6.07% (active)"},
      {"smiles": "O=C(C[n+]1cccc2ccccc21)c1ccc(O)c(O)c1", "growth": "7.71% (active)"}
    ]}
  ]
}
